Test results taken from PubChem BioAssay (NCATS).
Where “and” joins values, the source holds several entries; their conditions need not be identical. Equal values may be shown once. Inconclusive results are not listed. Where a structure was tested more than once in an assay, its records may differ in their call. Calls of active or inactive are those of the source. Unless noted, the call rests on the fitted dose curve; in most records, active means well fitted curve in the direction sought with a large enough effect; inconclusive means small, poorly fitted or top-dose-only effect, or another doubt; inactive means no such curve, though single readings can be large; an effect the other way counts as inactive or inconclusive.

Experiments:
[1] = molecular target: Peroxisome proliferator-activated receptor delta (Homo sapiens) (UniProt Q03181); test: qHTS assay for small molecule antagonists of peroxisome proliferator-activated receptor delta signaling (AID 588535; active means well fitted inhibition curve with a large enough effect in the signal ratio, with a control signal flat, not every such curve was filed as active; the % refers to the signal ratio)
Sequence of Peroxisome proliferator-activated receptor delta (Homo sapiens) (Q03181 whole entry, looked up): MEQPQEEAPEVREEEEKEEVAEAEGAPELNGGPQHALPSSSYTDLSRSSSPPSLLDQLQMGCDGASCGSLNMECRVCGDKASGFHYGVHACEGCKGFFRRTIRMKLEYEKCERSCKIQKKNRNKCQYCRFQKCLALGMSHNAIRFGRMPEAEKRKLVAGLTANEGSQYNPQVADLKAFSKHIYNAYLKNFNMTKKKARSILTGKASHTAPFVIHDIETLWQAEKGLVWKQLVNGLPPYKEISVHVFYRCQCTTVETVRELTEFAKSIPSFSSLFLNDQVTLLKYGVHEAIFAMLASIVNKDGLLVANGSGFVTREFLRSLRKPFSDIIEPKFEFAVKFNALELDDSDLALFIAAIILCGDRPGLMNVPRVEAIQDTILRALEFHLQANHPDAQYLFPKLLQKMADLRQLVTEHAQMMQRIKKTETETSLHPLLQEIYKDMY
Outline: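 Titrations were run on PPAR-delta-UAS-bla HEK293T cells in charcoal/dextran-stripped serum, incubated 18 h at 37 C. CCF4 fluorescence (460/530 nm) after 2 h RT; Hill equation yields IC50 and maximal response.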

[2] = molecular target: Vitamin D3 receptor (Homo sapiens) (UniProt P11473); test: qHTS assay for small molecule antagonists of vitamin D receptor signaling (AID 588541; calls by dose curve;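 further: receptor activated by calcitriol during compound treatment; series mostly up to about 77 µM; on the % scale 0 is the no-effect control and ±100 the full control effect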)
Sequence of Vitamin D3 receptor (Homo sapiens) (P11473 whole entry, looked up): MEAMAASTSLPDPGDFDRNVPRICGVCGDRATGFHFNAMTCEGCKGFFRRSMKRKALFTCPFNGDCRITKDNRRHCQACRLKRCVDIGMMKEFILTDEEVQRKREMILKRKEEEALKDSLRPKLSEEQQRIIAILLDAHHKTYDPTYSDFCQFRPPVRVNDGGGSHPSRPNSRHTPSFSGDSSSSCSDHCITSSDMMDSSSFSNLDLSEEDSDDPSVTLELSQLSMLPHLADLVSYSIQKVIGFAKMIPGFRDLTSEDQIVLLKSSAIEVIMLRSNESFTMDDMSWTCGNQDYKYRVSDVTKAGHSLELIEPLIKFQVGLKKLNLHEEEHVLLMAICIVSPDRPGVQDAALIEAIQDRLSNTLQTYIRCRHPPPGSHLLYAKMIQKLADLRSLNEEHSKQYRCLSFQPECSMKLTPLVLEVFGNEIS
Outline: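 Antagonist-mode beta-lactamase reporter assay: HEK293T VDR-UAS-bla cells were exposed to titrated compound alongside 1-alpha,25-dihydroxyvitamin D3 at 3 nM final for 16 h. Values were normalized to the 50 nM agonist control and DMSO basal, with IC50 and efficacy from Hill equation fits.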

[3] = molecular target: Vitamin D3 receptor (Homo sapiens) (UniProt P11473); test: qHTS assay for small molecule agonists of vitamin D receptor signaling (AID 588543; calls by dose curve;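 further: 0% = DMSO basal and 100% = reference agonist control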)
Outline: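 qHTS in agonist mode: compound titrations stimulate a VDR-driven β-lactamase reporter in HEK293T cells over 16 h at 37 °C. Response normalized to 50 nM 1α,25-dihydroxyvitamin D3 = 100%, DMSO = 0%; Hill fitting gives EC50 and maximal response.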

[4] = qHTS assay for small molecule agonists of retinoid X receptor alpha signaling (AID 588544; calls by dose curve); settings: HEK293T RXRa-UAS-bla, beta-lactamase reporter, 18 h; 530 nm emission
[5] = molecular target: Retinoic acid receptor RXR-alpha (Homo sapiens) (UniProt P19793); test: as above
[6] = molecular target: Thyroid hormone receptor beta (Homo sapiens) (UniProt P10828); test: qHTS assay for small molecule agonists of thyroid hormone receptor beta signaling (AID 588545; calls by dose curve;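 further: 0% = DMSO only and 100% = 10 nM T3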)
Sequence of Thyroid hormone receptor beta (Homo sapiens) (P10828 whole entry, looked up): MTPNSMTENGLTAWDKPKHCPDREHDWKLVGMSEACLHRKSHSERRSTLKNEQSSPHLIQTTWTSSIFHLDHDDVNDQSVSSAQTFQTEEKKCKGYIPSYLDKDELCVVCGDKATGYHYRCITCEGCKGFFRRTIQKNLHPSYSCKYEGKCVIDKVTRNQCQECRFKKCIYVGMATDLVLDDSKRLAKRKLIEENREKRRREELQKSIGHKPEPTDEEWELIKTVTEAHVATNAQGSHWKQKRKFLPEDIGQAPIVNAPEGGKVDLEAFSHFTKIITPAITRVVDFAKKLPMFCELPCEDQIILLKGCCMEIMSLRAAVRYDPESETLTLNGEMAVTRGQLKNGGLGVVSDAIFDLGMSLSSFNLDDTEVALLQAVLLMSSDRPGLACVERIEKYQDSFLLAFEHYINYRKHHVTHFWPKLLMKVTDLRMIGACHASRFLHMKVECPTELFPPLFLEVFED
Outline: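 Beta-lactamase reporter activity under TR response element control is measured in HEK 293 cells after 18 hrs compound exposure. Signal is ratiometric CCF4 fluorescence, 460/530 nm.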

[7] = qHTS assay for small molecule antagonists of retinoid X receptor alpha signaling (AID 588546; active means well fitted inhibition curve with a large enough effect in the signal ratio, with a control signal flat, not every such curve was filed as active; the % refers to the signal ratio;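 further: cells stimulated with 9-cis-retinoic acid as agonist; on the % scale 0 is the no-effect control and ±100 the full control effect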); settings: HEK293T RXRa-UAS-bla, beta-lactamase ratio, antagonist mode; measured here: W530 green channel, cytotoxicity proxy
Outline: (§1)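 Beta-lactamase reporter inhibition, read as CCF4 fluorescence ratio (ex 405, em 460/530 nm) after 2 h at RT. HEK293T UAS-bla cells, 2500/well, were stimulated with 9-cis-RA at 500 or 100 nM final alongside test compound for 18 h at 37 C.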

[8] = molecular target: Retinoic acid receptor RXR-alpha (Homo sapiens) (UniProt P19793); test: as above; settings: HEK293T RXRa-UAS-bla, beta-lactamase ratio, antagonist mode
Outline: as §1

[9] = molecular target: Voltage-gated inwardly rectifying potassium channel KCNH2 (Homo sapiens) (UniProt Q12809); test: qHTS Assay for Small Molecule Inhibitors of the Human hERG Channel Activity (AID 588834);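 further: lower thallium flux fluorescence means stronger hERG block; nearly all actives have a fitted effect of over 50% in size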; further: potency means the concentration at half of the fitted maximal effect
Sequence of Voltage-gated inwardly rectifying potassium channel KCNH2 (Homo sapiens) (Q12809 whole entry, looked up): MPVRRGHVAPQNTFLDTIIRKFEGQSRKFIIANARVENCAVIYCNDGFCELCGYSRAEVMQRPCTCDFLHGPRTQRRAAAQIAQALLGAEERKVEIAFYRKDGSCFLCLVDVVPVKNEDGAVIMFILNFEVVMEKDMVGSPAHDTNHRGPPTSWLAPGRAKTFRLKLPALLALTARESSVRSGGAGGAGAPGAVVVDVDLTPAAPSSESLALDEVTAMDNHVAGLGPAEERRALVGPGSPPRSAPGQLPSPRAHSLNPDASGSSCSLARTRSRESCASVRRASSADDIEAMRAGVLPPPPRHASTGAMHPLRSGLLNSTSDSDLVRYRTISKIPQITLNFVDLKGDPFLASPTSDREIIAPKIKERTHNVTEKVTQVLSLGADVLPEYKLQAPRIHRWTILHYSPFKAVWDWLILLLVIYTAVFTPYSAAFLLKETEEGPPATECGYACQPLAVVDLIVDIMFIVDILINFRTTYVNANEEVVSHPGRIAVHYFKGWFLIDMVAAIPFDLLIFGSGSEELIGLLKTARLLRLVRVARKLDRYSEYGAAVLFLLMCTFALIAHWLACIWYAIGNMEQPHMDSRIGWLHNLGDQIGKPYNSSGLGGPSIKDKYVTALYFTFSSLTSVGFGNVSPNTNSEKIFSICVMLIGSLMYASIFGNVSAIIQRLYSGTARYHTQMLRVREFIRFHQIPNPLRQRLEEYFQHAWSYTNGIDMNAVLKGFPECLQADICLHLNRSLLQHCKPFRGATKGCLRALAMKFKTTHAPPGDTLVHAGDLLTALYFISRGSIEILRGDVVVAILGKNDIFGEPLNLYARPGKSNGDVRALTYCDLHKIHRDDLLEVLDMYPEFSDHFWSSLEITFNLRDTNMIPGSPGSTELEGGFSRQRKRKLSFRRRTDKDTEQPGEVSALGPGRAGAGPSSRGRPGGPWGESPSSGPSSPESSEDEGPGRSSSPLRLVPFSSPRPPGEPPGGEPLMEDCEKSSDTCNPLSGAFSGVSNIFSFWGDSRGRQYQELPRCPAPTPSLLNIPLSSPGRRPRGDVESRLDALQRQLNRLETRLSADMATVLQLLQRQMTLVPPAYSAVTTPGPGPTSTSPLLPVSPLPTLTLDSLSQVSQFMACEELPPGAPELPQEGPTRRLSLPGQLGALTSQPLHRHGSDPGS
Outline: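 Cells were infected with hERG-BacMam virus for 4 hrs at room temperature, grown overnight, then seeded at 2000/well. After dye loading and roughly 10 min compound treatment, thallium influx was triggered and fluorescence recorded.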

[10] = molecular target: Luciferin 4-monooxygenase (Photinus pyralis) (UniProt P08659); test: Biochemical firefly luciferase enzyme assay for NPC (AID 624030);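 further: purified P. pyralis luciferase at 10 nM with luciferin and ATP substrate; series mostly up to about 59 µM; 0% = DMSO and -100% = full luciferase inhibition by PTC124 control; nearly all actives have a fitted effect of over 70% in size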
Sequence of Luciferin 4-monooxygenase (Photinus pyralis) (P08659 whole entry, looked up): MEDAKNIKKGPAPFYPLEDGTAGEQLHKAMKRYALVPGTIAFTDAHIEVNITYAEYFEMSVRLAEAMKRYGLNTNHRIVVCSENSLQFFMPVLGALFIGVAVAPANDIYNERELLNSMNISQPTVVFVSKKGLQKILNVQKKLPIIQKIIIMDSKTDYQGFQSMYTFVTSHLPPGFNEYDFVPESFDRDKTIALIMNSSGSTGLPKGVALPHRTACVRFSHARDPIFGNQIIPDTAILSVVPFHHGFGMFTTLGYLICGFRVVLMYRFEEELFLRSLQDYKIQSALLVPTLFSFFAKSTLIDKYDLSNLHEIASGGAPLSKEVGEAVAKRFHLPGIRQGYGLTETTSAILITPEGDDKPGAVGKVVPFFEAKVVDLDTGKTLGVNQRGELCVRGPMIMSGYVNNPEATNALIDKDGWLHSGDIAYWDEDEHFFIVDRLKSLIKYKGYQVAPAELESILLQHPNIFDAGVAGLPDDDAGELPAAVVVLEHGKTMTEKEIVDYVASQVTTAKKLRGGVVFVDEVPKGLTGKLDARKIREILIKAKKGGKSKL
Outline: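 Direct inhibition of firefly luciferase enzyme (10 nM final, 50 mM Tris Acetate) assessed by luminescence within 5 minutes. Percent activity scaled between DMSO and PTC124 positive control, with concentration-effect curves classified by fit quality and response.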

[11] = S16 Schwann cell viability assay (CellTiter-Glo assay) (AID 624031);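 further: cellular ATP luminescence as a viability measure; series mostly up to about 58 µM; plate controls were DMSO-treated cells for no effect and cell-free wells for full effect; nearly all actives have a fitted effect of over 70% in size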
Outline: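 CellTiter-Glo ATP luminescence counter-screen in untransfected S16 rat Schwann cells, 24h compound exposure at 37 degree Celsius after overnight seeding (500-750 cells/well); response scaled between cell-free wells and DMSO (0% activity), curves classed by r2 and magnitude.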

[12] = S16 Schwann cell PMP22 intronic element firefly luciferase assay (AID 624032); further: nearly all actives have a fitted effect of over 30% in size; further: potency means the concentration at half of the fitted maximal effect
Outline: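 Luciferase reporter of PMP22 intronic-element expression in stably transfected S16 rat Schwann cells, read by ONE-Glo luminescence after 24 h compound exposure at 37 C. Activity scaled between DMSO (0%) and positive-control PTC124; concentration-effect curves quality-classified.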

[13] = molecular target: Glutaminase kidney isoform, mitochondrial (Homo sapiens) (UniProt O94925); test: qHTS for Inhibitors of Glutaminase (GLS): LOPAC Validation (AID 624146);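 further: glutamate product detected by oxidase and peroxidase coupled Amplex red fluorescence gain; series mostly up to about 46 µM; on the % scale 0 is the no-effect control and ±100 the full control effect; nearly all actives have a fitted effect of over 60% in size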
Sequence of Glutaminase kidney isoform, mitochondrial (Homo sapiens) (O94925 whole entry, looked up, canonical isoform): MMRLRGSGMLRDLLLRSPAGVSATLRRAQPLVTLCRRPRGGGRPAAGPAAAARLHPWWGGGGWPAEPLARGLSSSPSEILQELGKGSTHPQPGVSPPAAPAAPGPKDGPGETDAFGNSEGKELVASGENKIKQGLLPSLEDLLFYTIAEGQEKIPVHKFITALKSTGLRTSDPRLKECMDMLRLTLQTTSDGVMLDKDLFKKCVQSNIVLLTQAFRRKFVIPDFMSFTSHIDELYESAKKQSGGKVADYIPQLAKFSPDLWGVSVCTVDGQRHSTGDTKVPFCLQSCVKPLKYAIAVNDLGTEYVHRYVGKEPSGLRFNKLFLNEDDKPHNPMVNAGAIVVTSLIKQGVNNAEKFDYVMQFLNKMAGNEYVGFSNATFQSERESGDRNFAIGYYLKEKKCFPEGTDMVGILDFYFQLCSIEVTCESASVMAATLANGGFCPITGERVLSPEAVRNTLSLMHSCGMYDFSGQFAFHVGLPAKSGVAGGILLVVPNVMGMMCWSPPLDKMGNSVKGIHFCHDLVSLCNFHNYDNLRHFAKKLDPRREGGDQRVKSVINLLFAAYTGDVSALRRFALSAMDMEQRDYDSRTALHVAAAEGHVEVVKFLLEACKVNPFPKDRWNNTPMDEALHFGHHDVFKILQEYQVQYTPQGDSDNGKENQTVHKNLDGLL
Outline: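 Glutamate formation by hKGA was monitored fluorometrically using coupled glutamate oxidase, HRP and Amplex Red. Substrate was added as 1 mM L-glutamine solution; incubation was 30 min at RT after an initial read.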

[14] = qHTS of Trypanosoma Brucei Inhibitors: LOPAC Validation (AID 624147); further: 0% is about no effect
Outline: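 T. brucei PYK with substrate was exposed to pin-transferred compounds across a concentration series, then started with 130 uM ADP (final). After 45 min at room temperature, Kinase-Glo Plus luminescence was read, normalized and curve-fitted.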

[15] = molecular target: Glucagon-like peptide 1 receptor (Homo sapiens) (UniProt P43220); test: qHTS of GLP-1 Receptor Agonists: LOPAC Validation (AID 624148);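 further: luminescence from a luciferase reporter switched on by cAMP; 0% is about no effect; higher luminescence signal means agonism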
Sequence of Glucagon-like peptide 1 receptor (Homo sapiens) (P43220 whole entry, looked up): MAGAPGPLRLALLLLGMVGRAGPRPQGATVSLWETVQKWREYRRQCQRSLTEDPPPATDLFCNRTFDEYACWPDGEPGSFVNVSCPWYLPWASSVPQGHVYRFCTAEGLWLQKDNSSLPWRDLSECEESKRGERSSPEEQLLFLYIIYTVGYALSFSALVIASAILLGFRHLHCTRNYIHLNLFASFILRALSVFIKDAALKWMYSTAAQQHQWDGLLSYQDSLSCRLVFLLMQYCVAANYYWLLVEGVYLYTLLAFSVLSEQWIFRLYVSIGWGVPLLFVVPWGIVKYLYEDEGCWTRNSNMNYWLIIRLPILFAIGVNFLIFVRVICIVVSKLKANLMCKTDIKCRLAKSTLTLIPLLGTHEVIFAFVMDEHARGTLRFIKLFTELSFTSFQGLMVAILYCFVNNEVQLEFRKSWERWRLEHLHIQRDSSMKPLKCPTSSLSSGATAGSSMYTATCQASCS
Outline: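 Agonism scored as increased luciferase luminescence driven by cAMP in HEK293 clones carrying GLP-1R. Cells settled 12 hours, received compound for 4-6 hr at 37 deg C, 5% CO2, and were read after 12 min detection reagent at RT.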

[16] = qHTS of Nrf2 Activators: LOPAC Validation (AID 624149); further: 0% is about no effect
Outline: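 Luciferase signal from ARE activation, read with Steady-Glo after 30 min at room temperature. Compounds were pin-transferred onto AREc32_Fluc cells (1000/well, OPTI-MEM/5% FBS, seeded overnight) and left 24 hr at 37 deg C.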

[17] = molecular target: Peroxisome proliferator-activated receptor gamma (Homo sapiens) (UniProt P37231); test: qHTS assay for small molecule agonists of peroxisome proliferator-activated receptor gamma signaling (AID 588536; active means well fitted curve in the direction sought with a large enough effect in the signal ratio, with a control signal flat, not every such curve was filed as active; the % refers to the signal ratio;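 further: 0% = DMSO basal wells and 100% = rosiglitazone at 2 µM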)
Sequence of Peroxisome proliferator-activated receptor gamma (Homo sapiens) (P37231 whole entry, looked up): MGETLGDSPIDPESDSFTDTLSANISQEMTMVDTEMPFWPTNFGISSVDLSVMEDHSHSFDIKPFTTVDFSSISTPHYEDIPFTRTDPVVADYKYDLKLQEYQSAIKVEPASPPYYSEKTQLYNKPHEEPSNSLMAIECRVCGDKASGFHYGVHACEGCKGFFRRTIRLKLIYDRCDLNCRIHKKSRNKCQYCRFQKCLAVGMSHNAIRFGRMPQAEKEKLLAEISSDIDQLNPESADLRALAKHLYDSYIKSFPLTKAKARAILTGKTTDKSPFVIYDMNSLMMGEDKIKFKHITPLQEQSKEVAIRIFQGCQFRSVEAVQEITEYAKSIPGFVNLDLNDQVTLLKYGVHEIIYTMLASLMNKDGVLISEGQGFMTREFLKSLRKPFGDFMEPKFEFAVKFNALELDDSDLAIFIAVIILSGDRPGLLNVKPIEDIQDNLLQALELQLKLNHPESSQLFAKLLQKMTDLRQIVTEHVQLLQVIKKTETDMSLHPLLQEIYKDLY
Outline: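 Beta-lactamase reporter read-out: CCF4 fluorescence (ex 405, em 460/530 nm) after 2 h at RT. HEK293 GeneBLAzer cells were treated for 16 h at 37 C. Hill fits gave EC50 and efficacy versus 2 uM rosiglitazone (100%) and DMSO (0%).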

[18] = molecular target: Peroxisome proliferator-activated receptor gamma (Homo sapiens) (UniProt P37231); test: qHTS assay for small molecule antagonists of peroxisome proliferator-activated receptor gamma signaling (AID 588537; active means well fitted inhibition curve with a large enough effect in the signal ratio, with a control signal flat, not every such curve was filed as active; the % refers to the signal ratio; further: potency means the concentration at half of the fitted maximal effect)
Outline: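 Antagonist-mode β-lactamase reporter screen run as a titration series. HEK293 PPARγ-UAS-bla cells are stimulated with rosiglitazone (50 nM final) for 16 h, then CCF4 is read at 460/530 nm. Data are scaled between DMSO and rosiglitazone and fitted to the Hill equation.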

[19] = S16 Schwann cell PMP22 intronic element beta-lactamase assay (AID 624044; calls by dose curve;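 further: 0% = DMSO and -100% = potassium clavulanate positive control; nearly all actives have a fitted effect of over 15% in size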)
Outline: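 Beta-lactamase reporter under a PMP22 intronic regulatory element in stable S16 rat Schwann cells; 24 h compound exposure. 460 nm blue signal normalized between DMSO (0%) and potassium clavulanate, with 535 nm FRET tracking viability; curves classed by r2 and response.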

Nc1ccncc1
inactive: outcome [1] | outcome [2] | outcome [3] | Potency [5] | outcome [6] | max response [8] -7.1% | Potency [9] | Potency [10] | Potency [11] | Potency [12] | Potency [13] | outcome [14] | outcome [15] | outcome [16]
-10.7%: max response [4]
-5.09%: max response [7]

CNCC(O)c1ccc(O)cc1 (centres undefined)
4.18%: max response [4]
8.32%: max response [7]
inactive: outcome [1] | outcome [2] | outcome [3] | Potency [5] | outcome [6] | max response [8] 7.59% | Potency [9] | outcome [14] | outcome [16]

Oc1ccccc1-c1ccccc1
39.8 µM (active) and inactive: Potency [18]
-4.16% and -11.3% and -6.05%: max response [7]
inactive: outcome [1] | outcome [17] | outcome [2] | outcome [3] | outcome [6] | max response [8] 10.1% and -5.66% and 6.56% | Potency [9] | Potency [10] | Potency [11] | Potency [12]
9.97% and -12.1% and -6.9%: max response [4]

Oc1cccc2cccnc12
12%: max response [7]
inactive: outcome [1] | outcome [17] | Potency [18] | outcome [2] | outcome [3] | outcome [6] | max response [8] -19.8% | Potency [9] | Potency [10] | Potency [12]

OCCOc1ccccc1
-2.94% and -12.9% and -4.25%: max response [4]
-0.71% and -11.6% and -11.4%: max response [7]
inactive: outcome [1] | outcome [17] | Potency [18] | outcome [2] | outcome [3] | outcome [6] | max response [8] 15.3% and -5.21% and -13.9% | Potency [9] | Potency [10] | Potency [12]

C=CCN1CC[C@]23c4c5ccc(O)c4O[C@H]2C(=O)CC[C@@]3(O)[C@H]1C5
inactive: Potency [9]

C#CCN(C)[C@H](C)Cc1ccccc1
inactive: Potency [9]

CCN(CC)CCN1C(=O)CN=C(c2ccccc2F)c2cc(Cl)ccc21
inactive: Potency [10] | Potency [11] | Potency [12] | Potency [19]
active: Potency [9] 3.98 µM

Cc1ncc(CNC(=O)N(CCCl)N=O)c(N)n1
inactive: Potency [9] | Potency [10] | Potency [11] | Potency [12] | Potency [19] | Potency [13] | outcome [14] | outcome [15] | outcome [16]

NN=C(N)N
inactive: Potency [9] | Potency [10] | Potency [11] | Potency [12] | Potency [13] | outcome [14] | outcome [15] | outcome [16]

CN(C)CCc1ccc(O)cc1
inactive: Potency [9] | Potency [10] | Potency [11] | Potency [12]

CC(C)CC(N(C)C)C1(c2ccc(Cl)cc2)CCC1 (centres undefined)
inactive: Potency [9] | Potency [10] | Potency [11] | Potency [12] | Potency [19]

CCC1(C2=NCCN2)Cc2ccccc2O1 (centres undefined)
inactive: Potency [9] | Potency [10] | Potency [11] | Potency [12] | outcome [14] | outcome [15] | outcome [16]

COc1ccc(C(CN(C)C)C2(O)CCCCC2)cc1 (centres undefined)
inactive: Potency [9] | Potency [10] | Potency [11] | Potency [12] | Potency [13] | outcome [14] | outcome [15] | outcome [16]

CC1OC(C)OC(C)O1 (centres undefined)
inactive: Potency [9] | Potency [10] | Potency [11] | Potency [12] | Potency [19]

Clc1cccc(N2CCNCC2)c1
inactive: Potency [9] | Potency [10] | Potency [11] | Potency [12]

CCCC1CCCCN1 (centres undefined)
inactive: Potency [9] | Potency [10] | Potency [11] | Potency [12]

Cn1c(CCCC(=O)O)nc2cc(N(CCCl)CCCl)ccc21
inactive: Potency [9] | Potency [10] | Potency [11]
active: Potency [12] 1.02 µM

COc1ccccc1N1CCNCC1
inactive: Potency [9] | Potency [10] | Potency [11] | Potency [12] | Potency [19] | Potency [13] | outcome [14] | outcome [15] | outcome [16]

CCN(CC)CCOC(=O)C(O)(c1ccccc1)c1ccccc1
active: Potency [9] 15.8 µM
inactive: Potency [10] | Potency [11] | Potency [19]

CC(=O)[C@H]1CC[C@H]2[C@@H]3CC[C@H]4C[C@](C)(O)CC[C@]4(C)[C@H]3CC[C@]12C
inactive: Potency [9] | Potency [10] | Potency [11] | Potency [12] | Potency [19] | Potency [13] | outcome [14] | outcome [15] | outcome [16]

CCC(C(N)=O)N1CCCC1=O (centres undefined)
inactive: Potency [9] | Potency [10] | Potency [11] | Potency [12]

Cc1ccc(-c2nc3ccc(C)cn3c2CC(=O)N(C)C)cc1
inactive: Potency [9] | Potency [10] | Potency [11] | Potency [12] | Potency [19]

O=[N+]([O-])c1cc([As](=O)(O)O)ccc1O
inactive: Potency [9] | Potency [10] | Potency [11] | Potency [12] | Potency [19]
